# Screening data as filed in PubChem BioAssay.
# HTR5A inv ag: inverse agonist of human HTR5A in OPRM1-OPRD1 counter-screen; HTR5A cell line, luminescence, inverse agonism; P47898; 0.083% of 340,000 active; inhibition, % at 9.3 µM; in the data active = inhibition mostly above about 23%, no sharp cut-off; inactive = mostly below about 18%;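 note: 0% = cells with DMSO and 100% = no-cell wells with DMSO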
# Target sequence (P47898 whole entry, looked up): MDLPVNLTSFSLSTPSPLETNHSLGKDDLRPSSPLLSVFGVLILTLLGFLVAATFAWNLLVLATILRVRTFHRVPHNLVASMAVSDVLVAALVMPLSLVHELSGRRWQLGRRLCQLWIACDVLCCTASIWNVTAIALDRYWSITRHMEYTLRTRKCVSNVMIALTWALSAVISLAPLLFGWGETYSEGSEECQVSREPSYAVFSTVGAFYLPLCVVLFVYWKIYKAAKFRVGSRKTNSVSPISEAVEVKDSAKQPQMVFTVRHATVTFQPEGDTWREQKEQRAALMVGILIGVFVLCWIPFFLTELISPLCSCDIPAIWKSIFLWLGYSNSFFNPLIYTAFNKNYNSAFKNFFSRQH
# HTR5A ag: activates human HTR5A in OPRM1-OPRD1 agonist counter-screen | HTR5A agonist assay, luminescence, cell-based | 0.61% of 340,000 active | activation, % at 9.3 µM; in the data active = activation mostly above about 9.5%, no sharp cut-off; inactive = mostly below about 7.6%;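 note: 0% = cells with vehicle only and 100% = reference agonist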
# OPRM1-OPRD1 inv: mu-delta opioid heterodimer inverse agonism; inhibition, % at 9.3 µM; 0.21% of 340,000 active; AID 504357; P35372+P41143; cell-based MOR-DOR heterodimer luminescence; in the data active = inhibition above about 22%, passing the limit was not always enough;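 note: 0% = cells with DMSO and 100% = wells without cells with DMSO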
# V-ATPase pHluor: alters yeast V-ATPase proton transport. S. cerevisiae, pHLuorin cytosolic pH fluorescence. response, % at 10 µM. 0.37% of 350,000 active; in the data active = response mostly above about 7.3%, no sharp cut-off; inactive = mostly below about 5.4%; note: actives read high
# MIN6 prolif: inducers of beta-cell replication in MIN6 cells | 0.29% of 330,000 active | MIN6 cells proliferation, ATPlite luminescence, 48 h; cells starved in 0.2% serum; 100% = growth in 10% serum | proliferation, % at 10 µM;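 active = compounds whose signal lies at least 3.5 SD above the mean of all wells on their plate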;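 note: 0% = DMSO-treated cells in low-serum medium and 100% = 10% serum control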
# MOR-DOR ag: OPRM1-OPRD1 heterodimerization agonism; cells, luminescence; activation, % at 9.3 µM; 0.3% of 340,000 active; in the data active = activation above about 18%;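 note: 0% = vehicle-treated cells and 100% = reference agonist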
# Numbers without * were called inactive; x = no result shown. Sampled rows, rich in hits. Any-hit rate of the full collection: about 1.7%.
SMILES,HTR5A inv ag,HTR5A ag,OPRM1-OPRD1 inv,V-ATPase pHluor,MIN6 prolif,MOR-DOR ag
COc1ccc(N2C(=O)C(CC(=O)Nc3ccccc3)N(Cc3cccs3)C2=O)cc1 (stereo not drawn),-2,8,-1,16*,-3,0
C=CCn1c(SCC(=O)Nc2c(C)n(C)n(-c3ccccc3)c2=O)nc2ccccc2c1=O,13,-4,16,5,1,-3
CSCC[C@H](NC(=O)c1ccc2c(c1)OCO2)c1nnc2ccccn12,-9,2,8,-3,0,-1
Cc1cccc(NC(=O)c2cc(C)nc3ccccc23)c1,-50,14*,7,3,-3,-1
Cc1ccc(S(=O)(=O)N2CCN(C(=O)c3ccco3)CC2)c(C)c1,-40,10*,14,-3,0,-3
O=C(CNCc1cccs1)Nc1ccc(OC(F)(F)F)cc1,-11,3,0,4,-5,0
C=CCn1c(Cc2cccs2)nnc1SCC(=O)Nc1ccc(OC)c(OC)c1,-20,4,-16,-8,-4,3
COc1c(C)cc(C(=O)C2CCCN(C(=O)/C=C/c3ccccn3)C2)cc1C (stereo not drawn),6,2,21,-1,-4,-4
CC(C)(C)c1cc(CCC(=O)NNC(=S)NC(=O)c2ccccc2)cc(C(C)(C)C)c1O,82*,-29,68*,3,-6,-9
C(=C\c1ccncc1)/c1ccccc1,-10,0,7,18*,-2,-1
Cc1ccc2nc3c(c(Nc4ccc(O)cc4)c2c1)CCC3,-11,3,3,1,-6,-1
COc1ccc(CN(C(=O)c2oc3ccc(F)cc3c2C)C2CCS(=O)(=O)C2)cc1 (stereo not drawn),4,-1,-9,2,1,2
COC(=O)c1ccc(C)c(NC(=O)C(CCSC)NC(=O)c2cc(OC)c(OC)c(OC)c2)c1 (stereo not drawn),-7,2,17,2,-3,-3
O=C(/C=C/c1ccco1)OCC(=O)c1cccc([N+](=O)[O-])c1,-3,1,29*,-1,0,-5
C[C@H](NC(=O)c1ccco1)C(=O)OCC(=O)N1CC(=O)Nc2ccccc21,3,-1,6,0,1,-1
CCN1C(=O)CC(N2CCOCC2)C1=O (stereo not drawn),-12,-4,15,0,-2,-2
O=Cc1cn(-c2ccccc2)nc1-c1ccc(F)cc1,-6,2,-47,-1,-2,9
CCOc1ccc(NC(=O)NCCN2CCN(c3cccc(C)c3C)CC2)cc1,-43,11*,-16,1,-7,3
Cc1cc(C)c(O)c(CN(C)Cc2cc(Cl)cc(Cl)c2O)c1,-53,13*,-20,0,x,4
Cc1cc(C)cc(NC(=O)c2cccc3c2C(=O)N(C2CCCCC2)C3)c1,16,1,9,-4,-3,-2
COC(=O)c1c(NC(=O)CN2C(=O)C(=O)N(CC(C)C)C2=O)sc(C)c1C,-13,2,1,0,-3,0
Cc1ncoc1C(=O)N1CCCC(C(=O)c2cccc(OC(C)C)c2)C1 (stereo not drawn),-26,-4,10,0,3,-2
COc1ccc(C=NNC(=O)c2ccccc2OCc2ccc(F)cc2)c(OC)c1,8,5,3,-1,-2,-1
Nc1nonc1C(=O)N/N=C/c1ccncc1,-27,11*,-2,0,2,0
Nc1nc(N)c2c(ccc3nccc32)[nH]1,-42,12*,3,4,-2,-1
SMILES,HTR5A inv ag,HTR5A ag,OPRM1-OPRD1 inv,V-ATPase pHluor,MIN6 prolif,MOR-DOR ag
Oc1ccccc1/C=N/NC(=S)NCCc1ccccc1,-38,10*,-23,0,x,5
CCC1Nc2ncnc(N3CCN(c4ccccc4)CC3)c2N(Cc2ccc(Br)cc2)C1=O (stereo not drawn),79*,-29,79*,-1,-7,-13
COc1ccc(-c2cc(C)nc3c(-c4ccccc4)cnn23)cc1,4,-1,5,100*,x,-1
COC(=O)C(NS(=O)(=O)c1ccccc1Br)C(C)C (stereo not drawn),-13,14*,-7,-1,0,1
CC(=O)Nc1cccc(/C(C)=N/NC(=O)c2cccc(S(=O)(=O)N3CCOCC3)c2)c1,-24,0,5,1,-1,-1
Cc1ccc(C(=O)NCCNC(=O)c2cccnc2)cc1,0,0,15,3,2,-2
Cc1ccc(N(NC(=O)C(O)(c2ccccc2)c2ccccc2)C(=O)CCl)cc1,11,48*,-162,-3,-3,31*
CSc1cccc(NC(=O)CNC(=O)c2ccc3c(c2)OCO3)c1,24,10*,4,3,1,-1
Cc1ccc(C)c(OCCC(=O)NNC(=O)Cn2nc(C)cc2C)c1,-34,12*,6,0,0,-1
COCCNC(=O)C1CCN(Cc2cccc(OCc3ccccc3)c2)CC1,-21,6,9,13*,-2,-2
CC1CCc2c(sc(/N=C/c3ccco3)c2C(N)=O)C1 (stereo not drawn),-1,-2,14,1,-3,-3
O=C(Nc1ccc(N2CCN(c3ncccc3C(F)(F)F)CC2)nc1)c1cccs1,9,7,-33,2,-3,6
O=C(N/N=C/c1ccccc1OC(F)F)c1cc(-c2ccncc2)nc2ccccc12,-3,12*,-7,0,2,1
Cc1cccc(NC(=O)C2(C)CC3c4ccccc4C2c2ccccc23)c1 (stereo not drawn),-37,10*,-73,0,-2,14
COc1ccc(-n2nnc3c(=O)n(Cc4ccccc4C)cnc32)cc1,-9,0,12,-4,1,-2
CCC(C(=O)NCCCN1CCCCCC1)n1nc(C)c2sc3ccccc3c2c1=O (stereo not drawn),-12,2,10,3,-4,-2
COC(=O)CCC(=O)OC1(C)C(=O)C2=CN(C3CC3)C(c3ccc(OC)cc3)=CC2=C(Br)C1=O (stereo not drawn),-53,9.4*,-53,3,-5,9
CC(=O)c1ccc(NC(=O)CN2C(=O)COc3ccc(S(=O)(=O)N4CCCC4)cc32)cc1,12,-3,13,-1,-1,-2
COc1ccc(C(=O)NCc2nnc(SCC(=O)N3CCCc4ccccc43)o2)cc1OC,-7,-1,7,3,2,-1
CN(C)CCCN(C(=O)c1ccc(N2C(=O)CCC2=O)cc1)c1nc2c(F)cccc2s1,-36,13*,12,-9,-1,-2
CC(C)(C)NC(=O)CC1C[C@H](C(=O)N2CCOCC2)[C@@]2(CCC3CCCC3)c3[nH]c4ccccc4c3CCN2C1=O (stereo partly drawn),-29,8.6*,-9,1,-3,2
O=C(O)c1ccc(N=Nc2c(-c3ccccc3)[nH]oc2=O)cc1,-13,3,4,3,2,-1
COc1cc(NC(=O)Cn2nc(C(F)(F)F)c(Br)c2C)cc([N+](=O)[O-])c1,-40,12*,-55,0,-7,10
